Screens from PubChem.
Hits are enriched below; roughly 21% of the tested compounds scored in any of these assays.
Pf growth 96h: inhibits malaria parasite growth, 96 h; P. falciparum luciferase reporter growth, 96 h; Potency, µM (titrated, usually from 28.7 µM), most hits filed as inhibitors; 320,000 tested, 6.9% active
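Two-generation exposure (96 h) targets delayed-death phenotype. Reporter parasites carrying integrated firefly luciferase, in red cells at 2% hematocrit and 0.05% parasitemia final, kept at 37 C, 5% CO2; luminescence loss indicates inhibition.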
Pf growth 48h: inhibits P. falciparum growth in the first generation, 48 h | P. falciparum luciferase growth in erythrocytes, 48 h | Potency, µM (series often up to 28.7 µM), most hits filed as inhibitors | 310,000 tested, 5.9% active
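A one-generation exposure of luciferase-tagged malaria parasites in RPMI 1640/Albumax erythrocyte culture, 37 C and 5% CO2. Inhibition is inferred from decreased luminescence after adding detection reagent.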
Shiga inhibitor: inhibitors of Shiga toxin in Vero cells; Vero cells, Shiga toxin protein synthesis inhibition reporter; inhibition, % at 38.7 µM; 290,000 tested, 9.2% active; AID 2315; in the data active = inhibition mostly above about 28%, no sharp cut-off; inactive = mostly below about 43%
CHX counter: counter-screen for Shiga toxin inhibitors: cycloheximide protein synthesis inhibition; cell reporter, cycloheximide protein synthesis inhibition counterscreen; max response, %; 300,000 tested, 12% active; AID 2314; in the data active = max response mostly above about 13%, no sharp cut-off; inactive = mostly below about 14%; also: read at 38.3 µM for the half of the compounds with a filed dose
Of the large screens only hits and unclear results are named; the others gave an inactive call. Unless noted, calls follow the shape of the dose curve; as a rule, active = well fitted inhibition curve with a large enough effect; inconclusive = small, poorly fitted or top-dose-only effect, or another doubt; inactive = no such curve, though single readings can be large or run the other way.

CC1(C)Cc2c(ccc3ccccc23)C(=O)N1	Pf growth 96h inconclusive, Pf growth 48h inconclusive, CHX counter 11.3
CCOc1ccc(NC(=O)c2ccc(NC(=S)NC3CC3)cc2)cc1	Pf growth 48h inconclusive, Shiga inhibitor 50.6
COc1ccc(/C=N/NC(=O)COc2cccc3ccccc23)c(C(=O)O)c1OC	Pf growth 96h inconclusive
Clc1ccc(C(c2ccccc2)N2CCN(c3ccccn3)CC2)cc1 (stereo unspecified)	Pf growth 96h 6.6µM, Pf growth 48h inconclusive
O=C(COC(=O)c1cccs1)NCCc1ccc(F)cc1	none (no result: Shiga inhibitor, CHX counter)
O=C(CSc1nnc(-c2ccc(C(F)(F)F)cn2)s1)c1ccccc1	none
COc1cc(OC)c(NC(=O)Nc2cc(C)on2)cc1Cl	none (no result: Pf growth 96h, Pf growth 48h)
CCN1CCN(CCNC(=O)c2ccc(/C=C3\Sc4ccccc4N(Cc4ccccc4F)C3=O)cc2)CC1	Pf growth 96h inconclusive, Pf growth 48h inconclusive
CCC(C)NCC(=O)Nc1ccc(-c2nc3cc(NC(=O)CNC(C)CC)ccc3o2)cc1 (stereo unspecified)	Pf growth 48h inconclusive
CN(C)c1ccc(NC(=O)Oc2ccccc2)cc1	Pf growth 96h 0.15µM, Shiga inhibitor 60, CHX counter 29 (no result: Pf growth 48h)
COc1ccc(CCNC(=O)c2cccc(S(=O)(=O)N3CCCCCC3)c2)cc1	Pf growth 96h inconclusive (no result: Shiga inhibitor, CHX counter)
Cc1cccn2c(CN3CCCC(c4ccccc4)C3)c(C(=O)N3CCOCC3)nc12 (stereo unspecified)	Pf growth 48h inconclusive
Oc1ccc(Cl)cc1C1=Nc2ccccc2N=C(c2ccco2)C1	Pf growth 48h inconclusive
O=C(Nc1nc(-c2ccccn2)cs1)c1ccco1	Pf growth 96h inconclusive, Pf growth 48h inconclusive, Shiga inhibitor 89.3, CHX counter 54.3
COc1cc(/C=N/NC(=O)COc2ccc(-n3cnnn3)cc2)ccc1OCC(N)=O	none
CCOc1ccc2nc(NC(=O)C3CSC4(C)CCC(=O)N34)sc2c1 (stereo unspecified)	none (no result: Shiga inhibitor, CHX counter)
COc1cc(-c2ccc(-[n+]3nc(-c4ccccc4)nn3-c3ccc([N+](=O)[O-])cc3)c(OC)c2)ccc1-[n+]1nc(-c2ccccc2)nn1-c1ccc([N+](=O)[O-])cc1	Pf growth 96h 6.75µM, Pf growth 48h 5.36µM (no result: Shiga inhibitor, CHX counter)
CC1CCCN(S(=O)(=O)c2ccc(NC(=O)Cc3ccc(S(=O)(=O)N4CCOCC4)s3)cc2)C1 (stereo unspecified)	Pf growth 96h 7.38µM, Pf growth 48h inconclusive (no result: Shiga inhibitor, CHX counter)
CN(C)c1ccc(C(C(=O)NC2CCCC2)N(C(=O)c2ccco2)C2CC2)cc1 (stereo unspecified)	Pf growth 48h inconclusive
COc1cccc(C(=O)N2CCC(C(=O)NCc3ccc(C)cc3)CC2)c1	Pf growth 48h inconclusive
CCOc1ccccc1C1CC(=O)Nc2cc(C)c(C)cc21 (stereo unspecified)	Pf growth 96h 11.7µM (no result: Shiga inhibitor)
O=C(CCC(=O)N1CCN(c2ccccn2)CC1)c1ccc(Cl)s1	none (no result: Shiga inhibitor, CHX counter)
O=C(N/C(=C\c1ccccc1)C(=O)N1CCOCC1)c1cccc(Br)c1	Pf growth 96h 7.4µM, Pf growth 48h inconclusive
CCOC(=O)N1CCN(C(=O)CSCC(=O)Nc2nc(-c3ccccc3)cs2)CC1	Shiga inhibitor 30.1
CC(=O)c1ccc(-c2nnc(CCC(=O)N(C)Cc3c(C)nc4ccccn34)o2)s1	Pf growth 96h inconclusive
COC(=O)C1C(O)=C(C(C)=Nc2cccc3ccccc23)C(=O)CC1(C)C (stereo unspecified)	none
COc1ccc(Cl)cc1NC(=O)NCc1ccccn1	none
CC(C)(CNC(=O)COc1ccccc1Cc1ccccc1)N1CCOCC1	none
CC(NC(=O)CN(c1cccc(C(F)(F)F)c1)S(C)(=O)=O)c1ccccc1 (stereo unspecified)	Pf growth 96h 1.17µM, Pf growth 48h inconclusive (no result: Shiga inhibitor)
COc1cc2c(cc1OC)C(c1ccc(Br)cc1)CC(=O)N2 (stereo unspecified)	Pf growth 96h 5.22µM
CCOC(=O)C1CCN(C(=O)c2ccc(NC(=O)C3CCCO3)cc2)CC1 (stereo unspecified)	none
O=C(CSc1ncccn1)NC(=O)Nc1ccc2c(c1)OCCO2	Shiga inhibitor 46.0, CHX counter 34.6
CCOc1ccc(NC(=O)c2c3c(nc4ccccc24)CCC3)cc1	Pf growth 96h 3.7µM, Pf growth 48h 4.15µM
O=C(NCc1ccc2c(c1)OCO2)c1ccc(Br)o1	none
CCOC(=O)c1cc(-c2c(Cl)cccc2Cl)no1	Pf growth 48h inconclusive
CC(C)CCN1C(=O)C2(OCCCO2)c2cc(Cl)ccc21	Pf growth 96h inconclusive
CSc1nc(N)n2nc(-c3ccc(Cl)cc3)cc2n1	Shiga inhibitor 86.2, CHX counter 47.0
Cc1cc(=O)[nH]c(N/N=C/c2ccc(C)o2)n1	none
Cc1ccc(/C=N/Nc2nc3ccccc3s2)o1	Pf growth 96h inconclusive, Shiga inhibitor 74.5, CHX counter 43.1
CSc1ccc(NC(=O)N2CC=C(n3c(=O)[nH]c4ccccc43)CC2)cc1	Pf growth 96h inconclusive, Pf growth 48h inconclusive
O=C(CN1CCC(c2nc3ccccc3s2)CC1)NCc1cccs1	Pf growth 96h inconclusive, Shiga inhibitor 33, CHX counter 26
O=C(CSc1nncs1)Nc1ccc2c(c1)OCO2	CHX counter 25.0
CCN1CCN(CCC(=O)Nc2ccccc2OC)CC1	Pf growth 96h inconclusive
C=CCn1cc(/C=N/NC(=O)COc2cccc3cccnc23)c2ccccc21	Pf growth 96h inconclusive
CCc1ccc2oc(C(=O)Nc3cccnc3)c(C)c2c1	Shiga inhibitor 65.6, CHX counter 58.4
CC(=O)Cc1nsc(NC(=O)c2ccccc2)n1	none
COc1ccc(Nc2nnc(SCC(=O)N3CCCC3)s2)cc1	Pf growth 96h inconclusive (no result: Pf growth 48h)
Cc1ccc(-c2noc(CN(C)C(=O)c3ccoc3C)n2)cc1	Shiga inhibitor 88.5, CHX counter 19.4
CCn1c(SCC(=O)NC(=O)Nc2ccc3c(c2)OCCO3)nnc1-c1cccs1	CHX counter 18.0 (no result: Pf growth 48h)
CC1CCN(S(=O)(=O)c2ccc(NC(=O)Cc3ccc(S(=O)(=O)N4CCOCC4)s3)cc2)CC1	Pf growth 96h inconclusive (no result: Shiga inhibitor, CHX counter)
CC1CCCN(C(=O)C2CCN(S(=O)(=O)c3ccc4c(c3)CC(C)N4C(=O)C3CC3)CC2)C1 (stereo unspecified)	Pf growth 48h inconclusive
CNC(=S)N1CCC(c2nc3ccccc3s2)CC1	CHX counter 28
COc1ccc(N2CCN(CCCn3c(=S)[nH]c4ncccc4c3=O)CC2)cc1	Pf growth 96h 13.1µM (no result: Pf growth 48h)
CCCCC(=O)N/N=C(\C)c1cccc(NC(=O)C2CC2)c1	none
COc1cccc(NC(=O)CN2C(=O)NC(C)(c3ccc(C)cc3)C2=O)c1 (stereo unspecified)	none
O=C(OCc1cnc(Cl)s1)c1c(F)cccc1F	none
COc1ccc(C(=O)N=C2SC3CS(=O)(=O)CC3N2c2ccc(N(C)C)cc2)cc1OC (stereo unspecified)	Pf growth 96h 9.3µM
COc1ccc(C(=O)N/N=C(/C)c2cccc(NC(=O)C(F)(F)F)c2)cc1	Shiga inhibitor 72.7, CHX counter 36.8
CCOc1nc(NC(=O)NS(=O)(=O)c2ccccc2F)nc(-c2ccccc2)n1	Pf growth 96h inconclusive, Shiga inhibitor 53.3
COC(=O)c1ccc(/C=N/Nc2nc(-c3ccccc3)cs2)cc1	none
O=C(CC(=O)c1ccccc1)Nc1ccc(Cl)cc1	Shiga inhibitor 80, CHX counter 36
